Results from the OligoGym collection.

target: SNRNP200; test: pooled miR-30 sensor sort-seq; sequence = guide strand; settings: shRNA
Also: reference of the scale not given here.

Sequence	sensor-assay potency score (higher = more potent)
TTCACTAGCACATGGTATCTGG	-0.256
TTCTTGAAGAAATCCTTCTTGG	-0.674
TTTCATTCTTTAGAACAGCTAG	0.0872
TTGTTCTCAATGGTCTTGGTGA	-0.0384
TGTAATGAGGTGCTCGTCCTGG	-0.352
TTGCAGAAGAACGTTGATCTTA	-0.0878
AATATCGCTCGCATCAACCGGC	0.041
TTGAACTCAGAGGACAATGAGA	-0.903
TACTTGACCAGATTGTTCTTGT	0.676
TGCACTGACAACTCCAACTTGG	-0.38
TATCTTGGTAAAGACTCTCAAA	-1.23
TACAGTGTTAAACACCTGGGTC	-1.05

target: SNRNP70; test: as above; settings: shRNA

Sequence	sensor-assay potency score (higher = more potent)
AATCTTCTTGCCATCTGCGTGT	-0.116
TCGCTCGTGTTCGTACTCGATG	-1.13
TATTCTTTTGATAGGTCCGTAC	-0.682
TCCTCTTCTGGTACCACCGAGG	-1.82
TTCATGTGGCAGTTTCTCCAGG	-0.18
TACACCTCAAACTCTCTCCGGA	0.28
TTAAGCTCTGTCTCCACTTCTT	-0.388
TTGCTGTCGCCGCTCAATCTTT	-1.5
TAAGCTCTGTCTCCACTTCTTG	-0.943
